Drawing on the supplement of paper PMC7866885, “A novel bicyclic 2,4-diaminopyrimidine inhibitor of Streptococcus suis dihydrofolate reductase” (PeerJ, 2021), this text covers percent growth for 40 compounds.

± gives the standard deviation.

The subject of the assay is Streptococcus suis P1/7. The assay is described as follows: percent growth relative to DMSO control; higher = less growth inhibition. Particulars: 10 µM; incubation time 18 h. As to the method:
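CLSI broth microdilution: 5x10^4 CFU of Streptococcus suis (strain P1/7 or HE06) incubated with 10 µM Pathogen Box compound in cation-adjusted Mueller Hinton broth, 37 °C, 5% CO2, 18 h. Growth read as OD600 and expressed as percent of the DMSO-treated control (100%); mean ± SD of three independent experiments.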
Regarding `CC(=O)N1CCN(c2ccc(Oc3ccc(Cl)cc3O)cc2)CC1`, the percent growth worked out at 95.7 ± 30%.

In turn, `COc1cc(NC(=O)Cc2nn(C)c(=O)c3ccccc23)ccc1Cl` gave a percent growth of 108 ± 46%. In the case of `O=C(Nc1cnc2ccccc2c1)c1cccc(-n2cnnn2)c1` it was 106 ± 28%; in that of `CCCCS(=O)(=O)Nc1ccc2cnn(C)c2c1`, 73 ± 10%; in that of `COCC(C)NC(=O)CSc1ncnc2sc(-c3ccccc3)cc12` (stereo not given), 84.8 ± 13%.

The compound `CC[C@@H]([C@H](C)O)n1ncn(-c2ccc(N3CCN(c4ccc(OC[C@@H]5CO[C@@](Cn6cncn6)(c6ccc(F)cc6F)C5)cc4)CC3)cc2)c1=O` had a percent growth of 77.5 ± 0.79%.

The compound `FC(F)(F)c1cccc(-c2nc3c(NCc4ccncc4)nccc3[nH]2)c1` yielded a percent growth of 72.5 ± 22%. Consider `COc1ccc2nc(C)cc(OCC(=O)Nc3ccccc3OC)c2c1`, for which the percent growth was 67.6 ± 16%. Consider `Cc1cc(Nc2ccncc2)n2nc(C)c(-c3ccccc3Cl)c2n1`, for which the percent growth worked out at 105 ± 37%.

`CC(=O)NCC1CN(c2ccc(-c3ccc(CNCc4cn[nH]n4)cc3)c(F)c2)C(=O)O1` (stereo not given) came in with a percent growth of 0.637 ± 0.99%. Next, `COC(=O)c1cccc2oc(-c3cccc(OC)c3NC(=O)c3cc(-c4ccccc4)on3)nc12`: 66 ± 18%; `CCCNC(=O)N1CCC2(CC1)CC(=O)c1cc(C)ccc1O2`: 61.5 ± 9.9%. The compound `Cc1ncc(-c2ccnc(Nc3ccc(S(C)(=O)=O)cc3)n2)n1C(C)C` registered a percent growth of 150 ± 100%.

Compound `O=C1Nc2ccc(Br)cc2C12NCCc1c2[nH]c2ccccc12` (stereo not given) had a percent growth of 112 ± 38%. `Cc1ccc(-c2nc(CN(Cc3ccccn3)C(C)C)cs2)o1` returned a percent growth of 19.4 ± 34%.

The compound `COc1cccc(-n2nnnc2S(C)(=O)=O)c1` returned a percent growth of 67.1 ± 23%. The compound `COc1cccc(NC(=O)c2c(NC(=O)c3cccnc3)sc3c2CCC3)c1` had a percent growth of 86.6 ± 15%. Regarding `CC(=O)NC[C@H]1CN(c2ccc(N3CCSCC3)c(F)c2)C(=O)O1`, the percent growth is 2.2 ± 3.8%. The compound `CCC(Sc1nc2ccccc2o1)C(=O)Nc1nccs1` (stereo not given) gave a percent growth of 9.43 ± 16%. With `CC(=O)Oc1ccccc1C(=O)Nc1ncc([N+](=O)[O-])s1`, the percent growth was 35.5 ± 5.8%. In turn, `Nc1ncnc2[nH]nc(Cc3cccc4ccccc34)c12` came in with a percent growth of 66.1 ± 20%. As to `COc1cc(C2=NCCN2)ccc1-c1cn(-c2cccc(C3=NCCN3)c2)nn1`, the percent growth worked out at 73 ± 4.1%. In the case of `CCCCN(CCCC)c1c(C#N)cc(S(=O)(=O)Nc2ccccc2)cc1C#N` it was 69.8 ± 27%; in that of `O=C(NC1CC1)c1ccc(CSCc2ccccc2Cl)o1`, 65.8 ± 24%. Next, `COc1ccc(-c2nn(C(C)C)c3ncnc(N)c23)cc1OC`: 121 ± 74%; `COc1ccccc1CNC(=O)c1cc(C2CC2)nc2c1cnn2C(C)C`: 83.8 ± 45%.

As to `CN(C)c1cc(NC(=O)Nc2ccccc2)c2ccccc2n1`, the percent growth amounted to 87 ± 34%. In turn, `CC(C)(C)C(=O)N(CCCCCCN1C[C@H](O)[C@@H](O)[C@H](O)[C@H]1CO)C1CCCCCC1` came in with a percent growth of 130 ± 56%. The compound `CN1CCN(S(=O)(=O)c2ccc(-c3ccc4c(Nc5ncc(Cl)cn5)ccnc4c3)cc2)CC1` yielded a percent growth of 103 ± 47%.

Regarding `Cc1ccc(NC(=O)c2cc(S(=O)(=O)NC(C)(C)C)ccc2C)nc1`, the percent growth was 75.6 ± 20%. Regarding `Nc1ncnc2c1ncn2C[C@@H](O)[C@@H](O)C(=O)O`, the percent growth was 87.3 ± 15%. `FC(F)(F)c1cc(NCCc2ccccc2)nc(-c2ccccn2)n1` had a percent growth of 9.89 ± 17%. As for `COc1ccc(C2CC(c3cccs3)=NN2C(=O)c2ccco2)cc1OC` (stereo not given), the percent growth worked out at 99.7 ± 26%. Next, `COc1ccc(C2=NCCN2)cc1-c1cn(-c2cccc(C3=NCCN3)c2)nn1`: 87.9 ± 21%. Next, `Cc1nc2ccccn2c1C(=O)NCc1ccc(Cl)cc1`: 133 ± 76%; `Clc1cccc(C(c2ccc(CN3CCNCC3)cc2)n2ccnc2)c1` (stereo not given): 76.7 ± 5.8%.

Regarding `CO[C@H]1/C=C/O[C@@]2(C)Oc3c(C)c(O)c4c(O)c(/c(=C/NN5CCN(C)CC5)c(O)c4c3C2=O)=N\C(=O)/C(C)=C\C=C/[C@H](C)[C@H](O)[C@@H](C)[C@@H](O)[C@@H](C)[C@H](OC(C)=O)[C@@H]1C`, the percent growth is 1.07 ± 0.94%.

In turn, `Clc1ccc(CCNc2cc(-c3ccccc3)nc3ncnn23)cc1` displayed a percent growth of 81.5 ± 18%. Compound `O=C(Nc1nc(-c2ccccn2)cs1)C1CC1c1ccccc1F` (stereo not given) came in with a percent growth of 2.29 ± 3.7%.

Compound `CC(C)(C)c1cc(C(=O)Nc2cccnc2)cc(C(=O)Nc2cccnc2)c1` returned a percent growth of 143 ± 90%.
